# ugtP null kill = growth inhibition of S. aureus ugtP deletion strain. S. aureus RN4220 ugtP deletion, OD600 growth, 16 h. growth inhibition, % (test concentration not listed). 330,000 tested, 0.54% active; in the data active means growth inhibition above about 68%;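 further: plate controls were untreated wells for no effect and antibiotic for full effect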
# SSB-PriA inh = K. pneumoniae PriA-SSBct interaction inhibition. 430,000 tested, 0.6% active. inhibition, % at 33 µM. AlphaScreen SSBct-PriA binding, biotinylated peptide. AID 1272365; in the data active means inhibition mostly above about 37%, no sharp cut-off; inactive means mostly below about 20%;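 further: plate controls were negative control peptide for no effect and reference peptide for full effect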
# Sa RN4220 lethal = kills Staphylococcus aureus RN4220 | S. aureus RN4220 growth, OD600, 16 h | inhibition, % (test concentration not listed) | 330,000 tested, 0.33% active; in the data active means inhibition above about 85%;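 further: plate controls were untreated cells for no effect and reference antibiotic for full effect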
# MazF activator = activators of E. coli MazEF toxin-antitoxin RNase; AID 504720; activation, % at 20 µM; 350,000 tested, 0.32% active; P0AE70; FAM/BHQ RNA-DNA oligo cleavage fluorescence, 5 h; in the data active means activation above about 50%
# Target sequence (P0AE70 whole entry, looked up): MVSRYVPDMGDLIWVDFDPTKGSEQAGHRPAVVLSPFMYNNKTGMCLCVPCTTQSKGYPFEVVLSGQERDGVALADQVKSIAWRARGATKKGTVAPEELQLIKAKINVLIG
# BJeLR viability = BJeLR cell viability loss; BJeLR (HRASV12) viability, CellTiter-Glo ATP luminescence, 48 h; inhibition, % (no concentration beside the values); 300,000 tested, 0.17% active; in the data active means inhibition above about 50%
# Starred values were filed as active, the others as inactive; i = inactive; . = no result shown; + = active, no number. The list is not random: actives were taken first. Their share in the collection is about 1.2%.
SMILES,ugtP null kill,SSB-PriA inh,Sa RN4220 lethal,MazF activator,BJeLR viability
COc1ccc(-c2c(C#Cc3ccc(N(C)C)cc3)c3ccccc3n2C)cc1,.,78*,.,4,.
Cc1nnc(SCC(=O)NNC(=O)c2ccco2)n1-c1ccccc1,4,6,9,-2,-16
CCN1C(=Cc2ccc3ccc(C)cc3[n+]2CC)Sc2ccccc21,.,12,.,.,.
COc1ccc(NC(=O)Cn2c(=O)n(CC3CCCO3)c(=O)c3cc(OC)c(OC)cc32)c(OC)c1 (stereo unspecified),6,-15,7,11,5
CCN(CC(=O)Nc1ccc(NC(C)=O)cc1)C(=O)/C=C/c1cccs1,1,-6,2,0,9
COC(=O)CSc1ccc2nnc(-c3ccccn3)n2n1,.,77*,.,.,.
COc1cc(OC)cc(-c2nnc(NC(=O)CCS(=O)(=O)c3ccc(F)cc3)o2)c1,4,3,1,3,5
CCC(=O)NC(c1ccc(C)cc1)c1cc([N+](=O)[O-])c2cccnc2c1O (stereo unspecified),95*,5,94*,-8,12
O=C(Nc1ccccc1)c1ccc(NCCN2C(=O)CCC2=O)c([N+](=O)[O-])c1,7,-10,6,51*,4
CCCCN1CC(=O)N2[C@@H]3c4cc(Br)ccc4OC[C@@H]3[C@H](C(=O)OCC)[C@]2(C)C1=O,.,-1,.,62*,.
COc1ccc(Nc2ccc(C(F)(F)F)cc2[N+](=O)[O-])cn1,7,46*,1,-7,-1
CC(C)=CCc1c(O)cc2c(c1O)C(=O)CC(c1ccccc1)O2 (stereo unspecified),-5,-1,-1,16,-13
c1ccc(Nc2nc(-c3ccccn3)cs2)nc1,.,150*,.,.,.
COCCN(CC(=O)Nc1cccc(C)c1C)C(=O)Cn1cnc2ccccc2c1=O,-1,-17,4,6,.
Cc1noc(C2CCN(C(=O)CCCc3ccccc3)CC2)n1,.,5,.,.,.
CCOC(=O)CSc1nc(-c2ccccn2)ncc1OC,4,83*,3,8,-9
Oc1ccc(CNc2cc(Cl)cc(Cl)c2)c2cccnc12,.,67*,.,.,.
Cc1cc(Nc2ccccc2)n(-c2cccc(Cl)c2)n1,5,-28,1,10,2
CC1=C(C)/C(=N\OS(=O)(=O)c2ccccc2)C=CC1=O,.,.,.,-3,84*
Cc1cc(/C=C2\C(=O)NC(=O)N(c3ccc(Br)cc3)C2=O)c(C)n1-c1cc(C(=O)O)cc(C(=O)O)c1,.,-13,.,-62,4
CC(=O)Oc1cc2c(cc1Cl)C1(CC(c3ccccc3Cl)O2)CC(C)(C)NC(=S)N1 (stereo unspecified),49,26,43,3,-1
Cc1cc(C)c(-c2cc(C(=O)Nc3c(C)n(C)n(-c4ccccc4)c3=O)[nH]n2)c(O)c1,-1,-16,5,8,0
Cc1cc(C)c(S(=O)(=O)N2CCN(C(=O)c3c(C)nn(-c4ccccc4)c3Cl)CC2)c(C)c1,3,44*,3,-24,.
Oc1cccc(-c2nc3c4c(ncn3n2)-c2ccccc2CC42CCCC2)c1,89*,-11,31,-5,3
CCOc1cccc(C=NN2C(=O)CSC2=S)c1O,5,71*,2,.,.
SMILES,ugtP null kill,SSB-PriA inh,Sa RN4220 lethal,MazF activator,BJeLR viability
COc1ccc(-c2csc(NNC3=NCCCCC3)n2)cc1,-14,-8,3,15,10
Cc1cc(N2CCN(c3ccccc3)CC2)nc(NCc2ccccc2)n1,-6,16,3,55*,10
C=CCOC(=O)C1=C(C)NC(SCC(=O)NC(=O)OCC)=C(C#N)C1c1cccnc1 (stereo unspecified),10,-7,6,17,8
N#C/C(=C/C1=C(N2CCOCC2)C(=C/c2cccc([N+](=O)[O-])c2)/CC1)C(=O)Nc1ccccc1F,-12,9,1,636*,.
CN1/C(=C/c2cc[n+](C)c3ccccc23)C=Cc2ccccc21,96*,.,100*,9,.
COc1ccc(NC(=S)NNc2ccc(S(=O)(=O)Nc3ccccc3C(=O)O)cc2[N+](=O)[O-])cc1,3,55*,5,-6,6
CCOCCn1c(=NC(=O)CC)sc2cc(NC(C)=O)ccc21,.,5,.,.,.
Cc1cccc(Nc2nc(N)c([N+](=O)[O-])c(N3CC(C)CC(C)C3)n2)c1 (stereo unspecified),57,50*,-1,-3,0
O=S(=O)(NCc1ccccc1)c1ccc(Cl)c(S(=O)(=O)NCc2ccccc2)c1,-4,-6,16,-1,0
CN(C)S(=O)(=O)c1ccc(C(=O)Nc2nnc(-c3cccs3)o2)cc1,-11,2,17,2,1
Oc1cc(Nc2ccncc2)cc2cccnc12,0,104*,5,3,.
Cc1ccc(Nc2c(-c3ccc(N4CCOCC4)cc3)nc3ncccn23)cc1,-2,97*,7,8,-16
COc1cc(CCC(=O)OCC(=O)Nc2ccccc2OC(F)F)cc(OC)c1OC,6,-17,3,5,2
CCCN1CCCc2cc(CCNC(=O)COc3ccc(C)cc3)ccc21,.,64,.,.,.
Cc1nnc(SCC(=O)NCc2ccc3c(c2)OCO3)s1,6,-6,1,10,-7
O=C1C(Nc2ccc(O)cc2)=C/C(=N/S(=O)(=O)c2cccs2)c2ccccc21,.,.,.,31,10
Cc1ccc(S(=O)(=O)Nc2c(S(=O)(=O)c3ccc(C)cc3)c3nc4ccccc4nc3n2Cc2ccccc2)cc1,.,49,.,.,.
O=C(NCCCn1nc(-c2ccco2)ccc1=O)c1ccc(C(F)(F)F)cc1,.,-10,.,.,.
Cc1ccc(S(=O)(=O)CCc2nnc(NC(=O)c3ccccn3)s2)cc1,-15,85*,-3,0,10
CCCN1CCCc2cc(CCNC(=O)C(=O)Nc3ccccc3OCC)ccc21,.,58,.,.,.
COc1ccc(Cl)cc1C(=O)Nc1cnc(N2CCCCC2)nc1N(C)C,.,9,.,.,.
Cc1ccc(OCCn2cc(/C=C(\C#N)C(=O)NCC3CCCO3)c3ccccc32)cc1 (stereo unspecified),-25,-17,5,57*,-8
O=C(Nc1cccc2cccnc12)c1ccc(Cl)cc1,18,-12,4,9,0
COc1ccc(O)c(-c2cc(-c3cccc(Br)c3)n[nH]2)c1,86*,28,42,-10,8
Cc1nn(-c2ccccc2)c(C)c1NC(=O)COC(=O)c1ccc(NC(=O)CC#N)cc1,-1,-7,2,-1,3
Cn1cc(CN2CCC(CO)CC2)c(-c2ccc(Oc3ccccc3)cc2)n1,0,-13,-1,-7,-3
Cc1cc(O)c2c(c1)C(=O)C13C(=C2O)C(=O)[C@H]2[C@@H](O)[C@@H]1[C@H]1[C@H](O)[C@@H]3C(=O)C3=C(O)c4c(O)cc(C)cc4C(=O)C312 (stereo partly specified),97*,-3,98*,-10,.
O=C(Oc1cc(=O)oc2c1c(=O)n1c3c(cccc23)CC1)c1ccccc1,82*,2,34,1,-9
C=CCSc1nnc(-c2cccc3ccccc23)o1,5,89*,3,-4,.
Cc1c2ccccc2nc2c(F)c(NCCO)c(F)c(F)c12,-2,12,3,63*,8
